# Screens from PubChem.
# A selection: hits, their analogues and other compounds. The true share with any hit is near 5.1%.
# MPTP inh: blocks calcium-induced mitochondrial swelling. isolated mouse mitochondria, Ca2+ swelling absorbance, 30 min. inhibition, % at 10 µM. 360,000 compounds, 1.4% hits;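 active = inhibition of 50% or more, scaled per plate between neutral and stimulator controls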;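 also: 0% = DMSO wells given calcium and 100% = 1 mM EGTA wells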
# CRFBP-R2 agonist: CRF-BP/CRF-R2 complex agonism | AID 588473 | 350,000 compounds, 0.46% hits | activation, % at 13.2 µM | HEK293 CRF-R2/CRF-BP, calcium dye fluorescence (FLIPR); percent of saturating CRF peptide response;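 active = activation of at least 50%, plus an integration ratio under a set limit after plate pattern correction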;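 also: plate controls were neutral control wells without compound for no effect and CRF at EC100 for full effect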
# TMEM16A act: mouse TMEM16A channel activation, primary screen; Q8BHY3; HEK293 TMEM16A/YFP-H148Q/I152L, iodide quench fluorescence; stronger effect = lower value; B-score at 10 µM; 340,000 compounds, 0.3% hits;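 active = fluorescence-ratio B-score plate-corrected deviation score at least 3 library SD below zero, with starting fluorescence score within 5 deviations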;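 also: channel opened by trigger with iodide after compound preincubation; score built on the fluorescence ratio of max minus min over baseline; more negative score means more quench and so TMEM16A activation or potentiation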
# GRIN3A LBD mod: modulators (binders) of human NR3A ligand-binding domain; NR3A LBD differential scanning fluorimetry, Tm shift; 0% = protein alone, 100% = glycine-bound protein; Tm shift relative to glycine control, % at 25 µM; 340,000 compounds, 2.5% hits; AID 1259313;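 active = melting temperature shift of at least 10% of the positive control shift, at one fixed dose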
# CRFBP-R2 block: blocks CRF-induced signaling of the CRF-BP/CRF-R2 complex. AID 588475. 350,000 compounds, 0.59% hits. HEK293 CRF-R2/CRF-BP, CRF-induced calcium fluorescence. inhibition, % at 11.8 µM;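 active = inhibition of the ligand-induced calcium signal above about 50% at the single tested concentration, limit read from the data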
# TMEM16A inh: blocks the mouse calcium-activated chloride channel TMEM16A; AID 588511; normalized B-score (activity score, 25-100; higher = stronger inhibition) at 10 µM; 310,000 compounds, 1.2% hits; HEK293 TMEM16A/YFP iodide influx fluorescence, ionomycin;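 active = ratio plate-corrected score three or more library SD toward inhibition, starting fluorescence score within five deviations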;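 also: score derived from kinetic fluorescence span divided by baseline fluorescence per well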
# * marks the source's active call; other numbers are inactive results; i = inactive; x = not tested or not shown.
SMILES,MPTP inh,CRFBP-R2 agonist,TMEM16A act,GRIN3A LBD mod,CRFBP-R2 block,TMEM16A inh
CC(CC1C(C#N)=C(N)SC(N)=C1C#N)c1ccccc1 (stereo unspecified),47.3,44.5,i,-1.1,38.6,100*
C/C(=N\Nc1ccc([N+](=O)[O-])cc1)c1ccc2c(c1)OCO2,33.2,2.1,i,23.0*,-39.1,i
O=C(CSc1nccc(-c2cccs2)n1)Nc1ccc(Cl)cc1,10.2,-4.6,i,25.6*,-0.3,i
COc1cccc(N2CCN(C(C)C(=O)NC34CC5CC(CC(C5)C3)C4)CC2)c1 (stereo unspecified),1.0,0.1,i,0.8,-12.2,i
CN(CC(=O)Nc1nc2ccccc2s1)S(=O)(=O)c1ccc(Br)cc1,1.8,3.0,i,2.8,-49.6,25*
O=C(Nc1ccc2oc(-c3ccncc3)nc2c1)c1ccccc1,0.6,5.8,i,-6.8,-6.9,i
COc1ccc(-c2ccoc2)cc1[C@H]1[C@H]2C=CC[C@@H](C)[C@@H]2C(=O)N1Cc1ccccc1,-0.4,0.2,i,14.3*,10.1,i
COc1ccc(OC)c(NC(=O)C2CC(=O)N(CCc3ccc(F)cc3)C2)c1 (stereo unspecified),-2.2,0.4,i,-2.6,-2.8,x
CCCC(=O)Nc1cc(C(=O)N(C)CC(OC)OC)ccc1S(=O)(=O)c1ccc(C)cc1,-1.0,-1.4,i,0.0,-6.5,i
CCOC(=O)c1c(C)[nH]c(C)c1C(=O)COC(=O)C1CC(=O)N(CCc2ccccc2)C1 (stereo unspecified),-1.0,-0.4,i,3.8,5.2,x
CCCCCCCCCCCCN1[C@@H](CC(=O)O)c2cc(F)ccc2S1(=O)=O,2.8,9.6,i,-8.6,-1.8,100*
Cc1cc(C)nc(SCC(=O)N/N=C/C=C/c2ccccc2)n1,2.8,-1.0,i,-5.6,13.8,i
O=C(Nc1ccc2nn(-c3ccccc3)nc2c1)c1cccs1,4.8,11.5,i,25.2*,-41.1,i
CC(C)(C)c1cc(NC(=O)c2ccc(OC3CCCC3)cc2)no1,2.1,2.1,i,14.8*,-46.7,i
CCOC(=O)c1ccc(NC(=S)N2CCCC(C(=O)N3CCCC3)C2)cc1 (stereo unspecified),-0.1,0.8,i,11.1*,5.6,i
O=C(Nc1ccc2c(c1)OCCO2)C(C1CC1)n1c(=O)c(-c2ccccc2)nc2ccccc21 (stereo unspecified),0.7,x,x,x,x,x
CCOC(=O)c1c(C)[nH]c(C(=O)OC(C)C(=O)NC2(C#N)CCCCC2)c1C (stereo unspecified),0.8,0.1,x,x,-6.2,x
CN(CC(=O)OCC(=O)Nc1ccccc1)S(=O)(=O)c1ccc(Cl)cc1,2.4,-0.1,i,18.1*,6.8,i
Cc1ccc(-c2noc(COC(=O)c3ccco3)n2)cc1,-0.4,-2.1,i,1.7,3.8,x
CCc1nc2ccc(C(=O)N(CC)CCN(C)C)cn2c1N(C=O)CCC(C)C,0.2,x,x,x,x,x
COc1cc(/C=N/NC(=O)c2cccnc2)ccc1OCC(=O)Nc1ccc(C)cc1,0.8,-0.5,i,-23.3,11.6,i
O=C(Cc1cccs1)Nc1ccc(-c2nc3ccccc3[nH]2)cc1,0.1,-1.4,i,32.4*,-17.6,i
COc1cc(OC)cc(C(=O)NC(C(=O)NNC(=O)CN(C)S(=O)(=O)c2ccc(C)cc2)C(C)C)c1 (stereo unspecified),0.2,0.0,i,0.6,17.6,x
N#C/C(=C/c1cccs1)c1nc2ccccc2[nH]1,1.9,1.3,i,15.4*,-10.0,i
CC(=O)c1ccc2c3c(cc(C)c2c1)CCCC3,0.8,3.0,i,2.8,-9.3,x
SMILES,MPTP inh,CRFBP-R2 agonist,TMEM16A act,GRIN3A LBD mod,CRFBP-R2 block,TMEM16A inh
O=C(N/N=C/c1ccc([N+](=O)[O-])cc1)c1cc2ccccc2o1,-1.6,0.6,i,4.7,-14.8,i
COC(=O)C1CCN(C(=O)Cn2nnc(-c3cccc(F)c3)n2)CC1,1.0,-1.4,i,-0.2,2.3,i
Brc1ccc(-c2noc(C3CCCCC3)n2)cc1,0.1,0.6,i,14.3*,-30.0,i
Fc1c(F)c(F)c(N/N=C/c2c[nH]c3ccccc23)c(F)c1F,2.4,-0.4,i,76.0*,-15.9,i
COc1cc2c(cc1OC)CN(C(=O)COc1ccccc1[N+](=O)[O-])CC2,0.0,0.1,i,-1.4,4.6,100*
Cc1ccc(C)c(N2CCN(C(=O)c3ccc(N4CCOCC4)c([N+](=O)[O-])c3)CC2)c1,1.3,-0.1,i,3.4,-9.3,i
CCOC(=O)CCNC(=O)N1CCCC(Cc2ccccc2)(C(=O)OCC)C1 (stereo unspecified),-1.0,-1.4,i,-0.6,3.5,i
CC1CCCC(C)N1C(=C(Cl)Cl)C(=C1SCCS1)[N+](=O)[O-] (stereo unspecified),1.6,26.5,-14.5*,-7.7,-111.0,i
C=CCN1CCOc2ccc(C)cc2S1(=O)=O,-0.9,1.1,i,10.1*,7.5,x
CC(C)(C)N1CC2([N+](=O)[O-])CN(C(C)(C)C)CC([N+](=O)[O-])(C1)C2,-0.9,166.7*,i,1.0,-122.5,i
CCOc1ccccc1N1CCN(C(=O)c2cc(-c3cc(OC)ccc3OC)nc3ccccc23)CC1,1.2,0.3,i,-2.1,9.3,i
O=c1oc([C@@H](O)c2ccccc2)cc2ccccc12,-2.1,-2.8,i,10.1*,12.1,x
O=C1CSc2ccc(C(=O)NCCc3ccc(Cl)cc3Cl)cc2N1,2.0,-0.6,i,-4.0,3.7,x
COc1ccc(OC)c(NC(=O)CSc2nnc(C3CCCCC3)o2)c1,-0.9,-0.2,i,-0.5,5.4,i
CN(C)c1ccc(/C(=N\O)c2ccccc2)cc1,-1.2,-0.4,i,-1.6,60.6*,i
Cc1ccc(/C=N/NC(=O)c2nnn(-c3nonc3N)c2C(C)C)o1,-0.5,-1.4,i,-2.9,-7.3,i
COc1cccc(C2NC(=O)CCC2[N+](=O)[O-])c1OC (stereo unspecified),0.0,-0.7,i,0.6,-8.0,i
CC(CCl)n1c(=O)c2ccccc2n1C(=O)c1ccccc1 (stereo unspecified),0.2,x,x,x,x,x
